Assay results published in paper PMC4336329 (PLoS ONE, 2015).
The whole screen tested about 310,000 compounds, of which about 2,200 (0.71%) showed an effect of 50% or more. The effect is printed as a negative number. This is one part of a sample in which strong results are shown more often than they occur.

What follows are compounds tested against human ether-à-go-go-related gene (hERG) potassium channel (human, UniProt Q12809) (assay: primary screen, population patch clamp on CHO cells stably expressing hERG; higher = less effect of the substance).
Method: Briefly, Chinese hamster ovary (CHO) cells stably expressing the hERG channel were dislodged from tissue culture flasks and dispensed into PPC plates. […] During the recording, background leak currents were estimated by a 100 ms step to -80 mV from an initial holding potential of -70 mV and subtracted from the subsequent current measurement. The campaign was conducted in two phases using slight differences in recording protocol. In the first phase, the initial voltage pulse used a 100 ms step to -30 mV from a holding potential of -70 mV, a 2 s conditioning step to +25 mV, and a 2 s test step to -30 mV. During the second phase of the screen, the potential during the conditioning step was raised to +45 mV. In both phases of the campaign, a secondary voltage pulse was applied using the same parameters as the second phase initial pulse. The initial and secondary pulses were applied in the absence of compound, and upon application of 1 μM and 10 μM test concentrations. Small molecule effects on hERG current density were quantified by […].

human ether-à-go-go-related gene (hERG) potassium channel, sequence (Q12809 whole entry, looked up): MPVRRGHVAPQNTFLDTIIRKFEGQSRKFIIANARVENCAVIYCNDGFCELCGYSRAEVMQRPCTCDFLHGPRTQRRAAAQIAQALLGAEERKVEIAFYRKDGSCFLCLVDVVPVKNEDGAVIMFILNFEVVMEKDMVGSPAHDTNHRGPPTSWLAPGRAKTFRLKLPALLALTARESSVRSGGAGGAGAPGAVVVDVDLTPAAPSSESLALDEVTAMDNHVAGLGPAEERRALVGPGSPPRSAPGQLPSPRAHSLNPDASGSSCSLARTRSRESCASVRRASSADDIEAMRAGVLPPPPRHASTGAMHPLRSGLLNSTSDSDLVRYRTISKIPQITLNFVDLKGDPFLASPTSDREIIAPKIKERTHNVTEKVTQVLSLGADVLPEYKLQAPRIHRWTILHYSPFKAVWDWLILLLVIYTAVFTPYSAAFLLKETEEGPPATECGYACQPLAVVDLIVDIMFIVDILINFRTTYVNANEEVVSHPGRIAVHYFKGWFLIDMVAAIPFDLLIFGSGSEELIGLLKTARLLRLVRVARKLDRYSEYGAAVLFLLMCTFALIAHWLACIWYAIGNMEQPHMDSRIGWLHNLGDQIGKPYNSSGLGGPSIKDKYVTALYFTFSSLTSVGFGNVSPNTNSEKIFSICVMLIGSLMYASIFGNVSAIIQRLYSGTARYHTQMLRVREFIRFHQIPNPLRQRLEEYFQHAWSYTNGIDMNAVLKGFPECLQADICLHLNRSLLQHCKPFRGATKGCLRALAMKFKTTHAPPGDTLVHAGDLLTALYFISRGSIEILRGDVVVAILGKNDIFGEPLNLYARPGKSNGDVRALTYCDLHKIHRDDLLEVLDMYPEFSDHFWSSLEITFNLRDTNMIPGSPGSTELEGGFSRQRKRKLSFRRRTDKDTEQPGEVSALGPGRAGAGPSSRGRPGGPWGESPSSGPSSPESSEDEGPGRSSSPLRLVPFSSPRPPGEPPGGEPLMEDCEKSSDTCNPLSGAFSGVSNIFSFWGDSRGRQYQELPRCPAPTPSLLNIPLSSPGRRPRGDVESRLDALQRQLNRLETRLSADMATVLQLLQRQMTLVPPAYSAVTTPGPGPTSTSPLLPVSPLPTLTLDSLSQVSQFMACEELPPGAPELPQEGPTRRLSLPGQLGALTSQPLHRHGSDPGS

First: Cc1cc(C)nc(-n2ncc3c2CC(C)CC3=O)n1 (stereo not shown)
Second: Cc1ccn2c(=O)nc(SCC(=O)NC3CCCCC3)nc2c1
The “hERG current change (%, negative = inhibition) at 1uM” value of the first is higher: 11.4% for the first, 2.62% for the second.

Going from `O=C(CN1C(=O)C2CCCCN2C(=O)c2ccccc21)N1CCCc2ccccc21` (stereo not shown) to `O=[N+]([O-])c1ccccc1S(=O)(=O)N(CC(O)CN1CCCCC1)c1ccccc1` (stereo not shown), the “hERG current change (%, negative = inhibition) at 1uM” value falls from 15.1% to 2.79%.

First: O=C(Cc1cccs1)Nc1nnc(SCc2cccc3ccccc23)s1
Second: CCn1c(SCC(=O)Nc2ccccc2)nnc1-c1cccs1
The “hERG current change (%, negative = inhibition) at 1uM” value of the first is higher: -3.03% for the first, -13.8% for the second.

First: COc1ccc(OC)c(NC(=O)CSc2nc(=O)n(Cc3ccccn3)c3c2CCC3)c1
Second: C=CCn1c(SCC(=O)Nc2ccc3c(c2)CCC3)nnc1-c1cccs1
The “hERG current change (%, negative = inhibition) at 1uM” value of the first is higher: -2.43% for the first, -83.5% for the second.

First: Cc1cc(O)c(C(C)C)cc1NC(=O)Cn1nc(C)c2ccccc2c1=O
Second: Cc1cc([N+](=O)[O-])ccc1NC(=O)Nc1ccccc1F
The “hERG current change (%, negative = inhibition) at 1uM” value of the first is lower: -6.85% for the first, 13% for the second.

Compared with `Cc1ccc(NC(=O)CCc2ccc(C)o2)cc1`, `COC(=O)c1ccc(NC(=O)c2cc[n+]([O-])cc2)cc1` is higher in “hERG current change (%, negative = inhibition) at 1uM” value: 7.21% for the first, 10.9% for the second.

Compared with `Clc1ccc2[nH]c3c(NCC4CCCO4)ncnc3c2c1` (stereo not shown), `CCN1CCCC1CNc1ncnc2c1[nH]c1ccc(Cl)cc12` (stereo not shown) is lower in “hERG current change (%, negative = inhibition) at 1uM” value: -3.05% for the first, -85.5% for the second.

First: CCN1CCCC1CNC(=O)c1cc2cc(F)ccc2[nH]1 (stereo not shown)
Second: CCN1CCCC1CNC(=O)c1cc2ccc(OC)cc2[nH]1 (stereo not shown)
The “hERG current change (%, negative = inhibition) at 1uM” value of the first is lower: -53.8% for the first, 5.34% for the second.

Compared with `CCN1CCCC1CNC(=O)c1cc2cc(OC)c(OC)cc2[nH]1` (stereo not shown), `CCN1CCCC1CNc1ncnc2c1[nH]c1ccc(F)cc12` (stereo not shown) is lower in “hERG current change (%, negative = inhibition) at 1uM” value: 16.2% for the first, -81.4% for the second.

Compared with `Fc1ccc2[nH]c3c(NCc4ccccc4)ncnc3c2c1`, `Fc1ccc2[nH]c3c(NCCN4CCOCC4)ncnc3c2c1` is lower in “hERG current change (%, negative = inhibition) at 1uM” value: 15.4% for the first, 8.84% for the second.

Going from `Clc1ccc2[nH]c3c(NCCN4CCOCC4)ncnc3c2c1` to `Cc1ccc(CCN2CC(C(=O)NCCCN3CCOCC3)CC2=O)cc1` (stereo not shown), the “hERG current change (%, negative = inhibition) at 1uM” value rises from -2.76% to 16.5%.

First: CCc1noc(C)c1C(=O)NNC(=O)c1cc(OC)cc(OC)c1
Second: COc1cc(-c2nc3cnccc3n2C)cc(OC)c1OC
The “hERG current change (%, negative = inhibition) at 1uM” value of the first is higher: 9.15% for the first, 2.44% for the second.

First: CCOc1cc(C2c3c(n[nH]c3C)C(=O)N2c2ccc(Br)cc2)ccc1O (stereo not shown)
Second: CCc1ccc(-n2nc3cc(C)c(N)cc3n2)cc1
The “hERG current change (%, negative = inhibition) at 1uM” value of the first is lower: 10.8% for the first, 13.3% for the second.

Compared with `CCC(Oc1ccc2c(c1)C(=O)CC(C)(C)O2)C(=O)NCCN1CCCCCC1.O=C(O)C(=O)O` (stereo not shown), `COc1ccc(NC(=O)NC2(C(=O)N3CCCC(C)C3)CCCCC2)cc1` (stereo not shown) is higher in “hERG current change (%, negative = inhibition) at 1uM” value: -9.15% for the first, 14.1% for the second.

Compared with `C=CCn1c(SCC(=O)O)nnc1-c1cccs1`, `C=CCn1c(SCC(=O)C(C)(C)C)nnc1-c1cccs1` is lower in “hERG current change (%, negative = inhibition) at 1uM” value: 9.03% for the first, -9.56% for the second.

First: C=CCn1c(SCC(=O)Nc2ccc(C(=O)OC(C)C)cc2)nnc1-c1cccs1
Second: C=CCn1c(SCC(=O)Nc2ccc(C(=O)OCC)cc2)nnc1-c1cccs1
The “hERG current change (%, negative = inhibition) at 1uM” value of the first is lower: 9.31% for the first, 12.3% for the second.

Compared with `C=CCn1c(SCC(=O)N2CCN(c3ccccc3)CC2)nnc1-c1ccco1`, `C=CCn1c(SCC(=O)N2CCN(c3ccc(F)cc3)CC2)nnc1-c1ccco1` is lower in “hERG current change (%, negative = inhibition) at 1uM” value: 4.57% for the first, -67% for the second.

Going from `CCn1c(SCC(=O)Nc2nc(C)c(C)s2)nnc1-c1ccco1` to `CCn1c(SCC(=O)Nc2nc(C)c(C)s2)nnc1-c1cccs1`, the “hERG current change (%, negative = inhibition) at 1uM” value falls from -11.2% to -62.5%.

First: C=CCn1c(SCC(=O)N2CCN(c3ccc(F)cc3)CC2)nnc1-c1cccs1
Second: C=CCn1c(SCC(=O)Nc2ccc(N3CCOCC3)cc2)nnc1-c1ccco1
The “hERG current change (%, negative = inhibition) at 1uM” value of the first is lower: -52.4% for the first, 8.51% for the second.

First: CN(CC(=O)Nc1ccc(Cl)c(Cl)c1)C(=O)C1CCCC1
Second: COc1ccccc1NC(=O)N1CCCC1C(=O)Nc1ccc2c(c1)OCO2 (stereo not shown)
The “hERG current change (%, negative = inhibition) at 1uM” value of the first is higher: 5.9% for the first, 2.76% for the second.

Compared with `Cc1cc(NC(=O)c2cc(-c3ccccc3)on2)n(-c2ccccc2)n1`, `CC1CN(C(=O)C(Sc2ccccc2)c2ccccc2)CC(C)O1` (stereo not shown) is lower in “hERG current change (%, negative = inhibition) at 1uM” value: 7.88% for the first, 5.46% for the second.

Compared with `O=C(COC(=O)c1ccc2ccccc2n1)c1ccc(F)cc1`, `N#C/C(=C1\CCCN1)c1ccc2ccccc2n1` is higher in “hERG current change (%, negative = inhibition) at 1uM” value: -5.55% for the first, 8.93% for the second.

First: O=C(CCc1nnc(CCc2ccccc2)o1)NC(c1cccnc1)C(F)(F)F (stereo not shown)
Second: Cc1cccnc1NC(=S)NCCc1ccccc1
The “hERG current change (%, negative = inhibition) at 1uM” value of the first is higher: -0.569% for the first, -3.36% for the second.

Compared with `CN1CCCc2cc3c(C(F)(F)F)cc(=O)oc3nc21`, `O=C(CSc1nc(C(F)(F)F)cc(=O)[nH]1)N1CCCCCC1` is lower in “hERG current change (%, negative = inhibition) at 1uM” value: 14.3% for the first, 5.27% for the second.

First: Cc1nc(C)c(C(=O)NCc2ccccc2Cl)o1
Second: COC(=O)c1ccc(Cn2nc(C)c([N+](=O)[O-])c2C)o1
The “hERG current change (%, negative = inhibition) at 1uM” value of the first is higher: 10.8% for the first, 2.01% for the second.

First: Cc1ccc(S(=O)(=O)N(CC(O)CN2CCOCC2)c2cccc([N+](=O)[O-])c2)cc1 (stereo not shown)
Second: Cc1ccc(S(=O)(=O)N(CC(O)CN2CCCCC2)c2cccc([N+](=O)[O-])c2)cc1 (stereo not shown)
The “hERG current change (%, negative = inhibition) at 1uM” value of the first is higher: 2.27% for the first, -73.1% for the second.

First: O=C(CN(c1ccc([N+](=O)[O-])cc1)S(=O)(=O)c1ccccc1)N1CCCCC1
Second: O=[N+]([O-])c1ccc(N(CC(O)CN2CCCCC2)S(=O)(=O)c2ccccc2)cc1 (stereo not shown)
The “hERG current change (%, negative = inhibition) at 1uM” value of the first is higher: -0.85% for the first, -79.5% for the second.

Compared with `O=[N+]([O-])c1ccc(S(=O)(=O)N(CC(O)CN2CCCCC2)c2ccccc2)cc1` (stereo not shown), `O=[N+]([O-])c1cccc(N(CC(O)CN2CCCCC2)S(=O)(=O)c2ccccc2)c1` (stereo not shown) is higher in “hERG current change (%, negative = inhibition) at 1uM” value: -80.4% for the first, -24.2% for the second.

Going from `O=[N+]([O-])c1cccc(N(CC(O)CN2CCCC2)S(=O)(=O)c2ccccc2)c1` (stereo not shown) to `COc1ccc([N+](=O)[O-])cc1N(CC(O)CN1CCCCC1)S(=O)(=O)c1ccccc1` (stereo not shown), the “hERG current change (%, negative = inhibition) at 1uM” value rises from -25.9% to 2.16%.

Compared with `Cn1c(=O)cc(OCCCC(=O)Nc2ccc3c(c2)OCCO3)c2ccccc21`, `O=C(CCC1COc2ccccc2O1)NCC1COc2ccccc2O1` (stereo not shown) is lower in “hERG current change (%, negative = inhibition) at 1uM” value: 17.2% for the first, 6.41% for the second.

Compared with `C/C(=N\NC(=O)CNC(=O)C(c1ccccc1)c1ccccc1)c1ccc(C(C)(C)C)cc1`, `CC(C)C[C@H](NC(=O)c1[nH]cnc1C(=O)N[C@@H](Cc1ccccc1)C(=O)OCc1ccccc1)C(=O)OCc1ccccc1` is higher in “hERG current change (%, negative = inhibition) at 1uM” value: 2.98% for the first, 10.2% for the second.

Compared with `CCCCOc1ccc(CN(C)c2ncnc(N)n2)cc1`, `CNC(=O)c1[nH]cnc1C(=O)N[C@@H](CC(C)C)C(=O)OCc1ccccc1` is lower in “hERG current change (%, negative = inhibition) at 1uM” value: -1.16% for the first, -51.8% for the second.

Compared with `O=[N+]([O-])/C(C(Cl)=C(Cl)Cl)=C(\Sc1ccccc1)N1CCCCC1`, `COc1ccc(N2CCN(C(=O)CSc3ccccc3)CC2)cc1` is higher in “hERG current change (%, negative = inhibition) at 1uM” value: -3.16% for the first, 12.7% for the second.

Compared with `Nc1cccc2c1C(=O)N(C(=O)c1cccc(S(=O)(=O)N3CCCC3)c1)C2=O`, `O=C1NN(c2ccc(Cl)c(Cl)c2)C(=O)/C1=C/c1ccc(-c2ccccc2C(=O)O)o1` is higher in “hERG current change (%, negative = inhibition) at 1uM” value: 12.5% for the first, 13% for the second.

Compared with `Cc1cccc(CS(=O)(=O)Cc2ccc(C(=O)N3CCC4(CC3)OCCO4)o2)c1`, `CC1(C)Cc2cccc(OCC(=O)N3CCN(c4ccccc4)CC3)c2O1` is lower in “hERG current change (%, negative = inhibition) at 1uM” value: 10% for the first, -2.57% for the second.

Going from `CC(C)C[C@H](NC(=O)c1nc[nH]c1C(=O)N[C@@H](CC(C)C)C(=O)OCc1ccccc1)C(=O)OCc1ccccc1` to `CC(=O)c1cccc(NC(=O)/C(=C\c2ccco2)NC(=O)c2ccco2)c1`, the “hERG current change (%, negative = inhibition) at 1uM” value falls from 9.56% to -50.7%.

Compared with `Cc1nnc(SCc2nnc(-c3ccccc3Br)o2)s1`, `CC(=O)c1ccc(NC(=O)/C(=C\c2ccco2)NC(=O)c2ccco2)cc1` is lower in “hERG current change (%, negative = inhibition) at 1uM” value: 18.8% for the first, 4.96% for the second.

Going from `CC(=O)c1cccc(NC(=O)/C(=C/c2ccco2)NC(=O)c2ccco2)c1` to `O=C(ON=C1CCN(c2ccc([N+](=O)[O-])cc2)CC1)c1ccccc1`, the “hERG current change (%, negative = inhibition) at 1uM” value falls from 10.1% to -26%.

Compared with `CC1(C)Cc2cccc(OCC(=O)N3CCN(c4ccc([N+](=O)[O-])cc4)CC3)c2O1`, `CC1(C)Cc2cccc(OCC(=O)N3CCN(c4ccc(F)cc4)CC3)c2O1` is higher in “hERG current change (%, negative = inhibition) at 1uM” value: -51.8% for the first, -16.2% for the second.

Going from `Cc1ccc(C(=O)ON=C2CCN(c3ccc([N+](=O)[O-])cc3)CC2)cc1` to `COc1ccc(C(=O)ON=C2CCN(c3ccc([N+](=O)[O-])cc3)CC2)cc1`, the “hERG current change (%, negative = inhibition) at 1uM” value falls from -21.2% to -57.7%.

Compared with `O=C(Cc1ccccc1)N1CCN(c2ccc([N+](=O)[O-])cc2)CC1`, `O=C(CCc1ccccc1)N1CCN(c2ccc([N+](=O)[O-])cc2)CC1` is lower in “hERG current change (%, negative = inhibition) at 1uM” value: -36.4% for the first, -67.4% for the second.

Compared with `COc1ccc(N2CCN(C(=O)CSc3ccc([N+](=O)[O-])cc3)CC2)cc1`, `COc1ccc(C(=O)CCC(=O)N2CCN(c3ccc([N+](=O)[O-])cc3)CC2)cc1` is higher in “hERG current change (%, negative = inhibition) at 1uM” value: -85.1% for the first, -28.4% for the second.

For `O=C(CCCc1ccccc1)N1CCN(c2ccc([N+](=O)[O-])cc2)CC1`, the “hERG current change (%, negative = inhibition) at 1uM” value was -48.2%.
